Compound activity from PubChem BioAssay.
Compounds with a hit are over-represented: about 9.9% of the library has one in this group of screens.
ALDH1A1 inh = inhibitors of human aldehyde dehydrogenase 1A1 | P00352 | Purified ALDH1A1, NADH fluorescence, propionaldehyde substrate | Potency, µM (doses to about 75.3 µM), for inactives: at the highest dose activity, negative = inhibition, actives largely listed as inhibitors | 220,000 compounds, 7.3% hits; active = well fitted inhibition curve with a large enough effect, not every such curve was filed as active; inconclusive = small, poorly fitted or top-dose-only effect, or another doubt; inactive = no such curve, though single readings can be large or run the other way;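 note: plate controls were no enzyme wells and a reference inhibitor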
Target sequence (P00352 whole entry, looked up): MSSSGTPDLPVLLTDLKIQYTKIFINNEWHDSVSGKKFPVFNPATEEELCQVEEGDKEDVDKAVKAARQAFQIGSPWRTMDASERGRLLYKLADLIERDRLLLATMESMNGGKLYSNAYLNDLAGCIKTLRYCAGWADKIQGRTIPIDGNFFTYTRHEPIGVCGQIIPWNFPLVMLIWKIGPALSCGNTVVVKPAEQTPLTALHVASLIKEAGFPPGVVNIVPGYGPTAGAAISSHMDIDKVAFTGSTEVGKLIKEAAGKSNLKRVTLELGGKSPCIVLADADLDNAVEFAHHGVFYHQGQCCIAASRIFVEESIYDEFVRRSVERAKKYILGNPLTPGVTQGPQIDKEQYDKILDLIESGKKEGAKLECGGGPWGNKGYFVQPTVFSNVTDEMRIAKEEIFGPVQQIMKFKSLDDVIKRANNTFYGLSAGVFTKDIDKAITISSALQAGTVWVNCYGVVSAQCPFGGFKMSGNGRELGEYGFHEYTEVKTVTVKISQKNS
Tau fluor cs = counter-screen for tau fibril formation inhibitors. tau K18 P301L Alexa594 fluorescence, heparin fibrillization. Potency, µM (titrated, usually from 57.7 µM), for inactives: top-dose activity change, negative = decrease. AID 1463. 280,000 compounds, 0.93% hits; note: nearly all actives have a fitted effect of over 55% in size
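Human K18 P301L tau (15 uM unlabeled plus 0.24 uM Alexa 594-labeled, final) in 100 mM sodium acetate pH 7 was mixed with compound and 20 uM heparin and incubated 6 hr at 37 C.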
KDM4E inh = inhibitors of human JMJD2E histone demethylase; B2RXH2; Potency, µM (titrated, usually from 57.1 µM), inactives show at the top dose activity change, negative = inhibition, most hits filed as inhibitors; AID 2147; 230,000 compounds, 1.6% hits; JMJD2E catalytic domain, FDH-coupled NADH fluorescence (FDH is formaldehyde dehydrogenase);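 note: 0% = wells with enzyme and -100% = buffer wells without enzyme; nearly all actives have a fitted effect of over 50% in size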
Tau FP inhib = blocks human tau fibril formation measured by polarization; K18 P301L tau heparin fibrillization, Alexa594 FP, 6 h; Potency, µM (doses to about 57.7 µM), without a hit: top-dose activity, negative = inhibition, usual class: inhibitors; 280,000 compounds, 0.39% hits; note: nearly all actives have a fitted effect of over 55% in size
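Heparin (20 uM) drove fibril formation of recombinant tau K18 P301L, 15 uM unlabeled with 0.24 uM Alexa 594 label, for 6 hr at 37 C in 100 mM sodium acetate pH 7. Fluorescence polarization (555/632 nm) read 1 hr after 30 uM ThT.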
Tau ThT inhib = blocks human tau fibril formation measured by thioflavin T | recombinant tau K18 P301L (four-repeat tau fragment), heparin-induced fibrillization, ThT fluorescence | P10636 | Potency, µM (highest dose often 57.4 µM), inactives show top-dose activity, negative = inhibition, usual class: inhibitors | 270,000 compounds, 2.1% hits; note: nearly all actives have a fitted effect of over 55% in size
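Heparin-induced (20 uM) aggregation of recombinant human K18 P301L tau, 15 uM unlabeled with 0.24 uM labeled, pH 7 acetate buffer, 6 hr at 37 C with compound. Fibrils quantified by 30 uM ThT fluorescence after 1 hr ambient incubation.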
HPGD inh = blocks human HPGD enzyme activity | Potency, µM, for inactives: top-dose activity change, negative = inhibition, most hits filed as inhibitors | 150,000 compounds, 4.3% hits | purified HPGD, NADH fluorescence kinetic, PGE2 substrate | P15428 | AID 894; active = well fitted inhibition curve with a large enough effect, not every such curve was filed as active; inconclusive = small, poorly fitted or top-dose-only effect, or another doubt; inactive = no such curve, though single readings can be large or run the other way
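20 nM HPGD preincubated 15 min at room temperature with compound in 50 mM Tris-HCl pH 8, 0.01% Tween 20. Started with 1 mM NAD+ and 30 uM prostaglandin E2; NADH fluorescence (360/450 nm) read 5 times over 30-s intervals, last minus first.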
* hit, by the source's call; ? = inconclusive; · = no result shown; [ ] = another dose, or the depositor's remark. Unless noted, calls come from the whole dose curve; as a rule, active = well fitted curve in the direction sought with a large enough effect; inconclusive = small, poorly fitted or top-dose-only effect, or another doubt; inactive = no such curve, though single readings can be large; an effect the other way counts as inactive or inconclusive. Unless noted, % is set by controls: 0 for no effect and ±100 for the full control effect; potency is the fitted concentration of half-maximal effect.

SMILES	ALDH1A1 inh	Tau fluor cs	KDM4E inh	Tau FP inhib	Tau ThT inhib	HPGD inh
Cc1onc(-c2ccccc2)c1C(=O)NC1C(=O)N2C(C(=O)O)C(C)(C)S[C@@H]12 (some centres not stated)	-10.7%	-6.9%	-4.4%	-5.0%	-3.4%	-6.5%
C=C1C(=O)O[C@H]2[C@H]1[C@H](OC(=O)CC(=O)O[C@@H]1C[C@@H](C)[C@@H]3C=CC(=O)[C@@]3(C)[C@H]3OC(=O)C(=C)[C@H]13)C[C@@H](C)[C@H]1C=CC(=O)[C@]12C	·	-7.9%	2.4%	11.2µM*	15.8µM*	·
CCCN(C/C=C\I)[C@@H]1CCc2ccc(O)cc2C1	2.3%	-11.0%	0.7%	-4.0%	-6.1%	-7.5%
COc1ccc(P2(=O)Nc3ccccc3N2)cc1	23.9%	-1.8%	-12.3%	6.6%	?	25.1µM*
CC(=O)OC1CCC23C(=O)OC45CCC(C6=CC(=O)OC6)C4(C)CCC2C5CCC3(O)C1 (configuration not stated)	0.5%	-11.8%	-3.3%	-8.3%	-8.0%	0.3%
CCCCC1C(=O)NC(=S)NC1=O	31.6µM*	-7.0%	?	?	?	12.6µM*
O=C(N/N=C/c1c(O)n(CCC2=CCCCC2)c(=S)[nH]c1=O)c1ccccc1	?	?	?	?	25.1µM*	?
CN(C)/C=C1/C(=O)NC(=O)N(CCNc2ncc(C(F)(F)F)cc2Cl)C1=O	?	-8.7%	62.0%	?	15.8µM*	·
NC(=O)[C@@H]1CCCN1C(=O)[C@H](Cc1ccccc1)NC(=O)[C@@H]1CCCN1C(=O)[C@@H](N)Cc1ccc(O)cc1	0.9%	-7.5%	·	-10.4%	-6.6%	·
O=C(N/N=C/c1c(O)n(-c2ccccc2)c(=S)[nH]c1=O)c1ccccc1	·	14.7%[0.0958 µM]	28.2µM*	4.4%[0.0958 µM]	·	·
COc1ccc(C(=O)C2CCCN(Cc3ccc(C)s3)C2)c(OC)c1 (configuration not stated)	-5.1%	-6.2%	-15.6%	8.8%	-7.9%	·
CN1/C(=C\C=C\C2=[N+](C)c3ccc4ccccc4c3C2(C)C)C(C)(C)c2ccccc21	20µM*	0.316µM*[fluorescent]	-1.1%	?	1.41µM*	-1.6%
Cc1ccc(N2C(=O)/C(=C/c3ccc(CN(CCC#N)S(C)(=O)=O)o3)C(=O)NC2=S)cc1C	20µM*	-25.7%	-0.3%	?	17.8µM*	14.1µM*
C=CCc1cc(OC)c2c(c1OC)OCO2	-4.2%	-8.3%	2.1%	-8.2%	-5.6%	-11.0%
COc1ccc(C(=O)C2CCCN(C3CSCCSC3)C2)c(OC)c1 (configuration not stated)	14.1µM*	-15.6%	-12.3%	-3.0%	-9.6%	·
Cc1ccc(C(=O)Nc2c(C(=O)Nc3ccc(C)c(C)c3)sc3nc(C)cc(C)c23)cc1	·	?	·	-13.6%	?	·
CC(=O)O[C@]1(c2ccccc2)CCN(C)[C@H]2CCCC[C@@H]21	0.3%	7.7%	0.7%	6.5%	-1.8%	-5.9%
CCn1c(O)c(C(c2ccccn2)c2c(O)n(CC)c(=S)[nH]c2=O)c(=O)[nH]c1=S	25.1µM*	-17.6%	?	?	?	-8.0%
O=C(c1ccco1)N1CCC[C@@]2(CCN(Cc3ccncc3)C2)C1	10µM*	·	·	·	·	-6.6%
C=C1C(=O)O[C@@H]2C[C@@H](C)[C@@H]3C=CC(=O)[C@@]3(C)[C@@H](OC(=O)CC(=O)O[C@H]3[C@@H]4C(=C)C(=O)O[C@@H]4C[C@@H](C)[C@@H]4C=CC(=O)[C@]43C)[C@H]12	·	-17.6%	-9.0%	8.91µM*	2.82µM*	·
N#CCCC#N	28.2µM*	·	·	·	·	-10.2%
COc1ccc(NC(=O)N2CCC3(CC2)OCCO3)cc1	9.8%	9.7%	-2.5%	5.7%	2.4%	·
NC1=N[C@H](O)[C@H]2C3O[C@]4(O)O[C@H](C(O)[C@@]2(N1)[C@@H]4O)C3(O)CO (some centres not stated)	-2.4%	-7.9%	·	-5.3%	-4.1%	-9.2%
COc1ccc2c(c1O)-c1cccc3c1C(C2)N(C)CC3 (configuration not stated)	?	-24.2%	?	?	?	?
CC(N=Cc1c(O)[nH]c(=O)[nH]c1=O)c1ccccc1 (configuration not stated)	?	3.2%	0.9%	1.1%	3.8%	28.2µM*
O=C(N/N=C/c1c(O)n(CCC2=CCCCC2)c(=O)[nH]c1=O)c1ccccc1	?	-23.0%	?	-5.3%	?	-24.5%
